# Sampled rows, rich in hits. Any-hit rate of the full collection: about 2.3%.
# CHRM1 antagonist: human CHRM1 antagonism. P11229. CHO-K1 hM1, Fluo-8 calcium fluorescence, ACh EC80 antagonist. inhibition, % at 3 µM. hit rate 1.3% among 360,000. AID 588852;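 active = percent inhibition above its own plate's cutoff, namely the mean of that plate's compound wells plus 3 SD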;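 note: peak over basal fluorescence ratio during 140 s after agonist addition; 0% = ACh EC80 plus DMSO and 100% = DMSO alone without agonist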
# Target sequence (P11229 whole entry, looked up): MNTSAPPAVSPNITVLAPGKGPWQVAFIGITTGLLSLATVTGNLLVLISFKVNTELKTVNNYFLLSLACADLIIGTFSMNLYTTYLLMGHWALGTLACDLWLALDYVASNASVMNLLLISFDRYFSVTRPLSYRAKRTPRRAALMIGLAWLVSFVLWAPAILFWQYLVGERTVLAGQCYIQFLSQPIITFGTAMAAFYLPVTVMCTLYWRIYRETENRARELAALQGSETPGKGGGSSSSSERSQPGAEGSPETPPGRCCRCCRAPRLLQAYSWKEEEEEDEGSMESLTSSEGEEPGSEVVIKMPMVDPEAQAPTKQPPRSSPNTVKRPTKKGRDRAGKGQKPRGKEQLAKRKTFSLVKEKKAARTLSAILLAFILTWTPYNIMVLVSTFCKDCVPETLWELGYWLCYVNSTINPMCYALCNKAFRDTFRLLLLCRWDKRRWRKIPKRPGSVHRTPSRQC
# CHO-K1 Ca antag: nonselective inhibitor or artifact in parental CHO-K1 cells. ATP-induced calcium, Fluo-8 fluorescence. inhibition, % at 3 µM. hit rate 0.6% among 360,000;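 active = inhibition above a per-plate cutoff, the plate's mean sample inhibition plus 3 SD, cut at about 24% in these data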;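 note: 0% = DMSO plus EC80 ATP and 100% = DMSO alone without ATP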
# CHRM1 PAM: potentiates human M1 receptor response to acetylcholine. P11229. CHO-K1 hM1, Fluo-8 calcium fluorescence, ACh EC20; 0% = ACh EC20, 100% = maximal ACh. activation, % at 3 µM. hit rate 0.088% among 360,000. AID 588819; in the data active = activation above about 19%, passing the limit was not always enough
# CHO-K1 Ca PAM: counter-screen for M1 PAMs: effect in parental CHO-K1 cells | hit rate 0.02% among 360,000 | ATP EC20, Fluo-8 calcium fluorescence; 0% at ATP EC20, 100% at ATP max | activation, % at 3 µM;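 active = activation above the run cutoff, the mean activation of all test compounds plus 3 SD, cut at about 40% in these data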;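 note: peak over basal fluorescence ratio in a 140 s read after ATP addition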
# M1 ag parental: counter-screen for M1 agonists: effect in parental CHO-K1 cells. Fluo-8 calcium fluorescence; scaled to maximal ATP response, vehicle zero. hit rate 0.48% among 360,000. activation, % at 3 µM; in the data active = activation above about 15%;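 note: untransfected CHO-K1 host cells lacking M1 receptor as counterscreen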
# M1 ag: activates human CHRM1 receptor | activation, % at 3 µM | AID 588814 | CHO-K1 hM1, Fluo-8 calcium fluorescence, agonist mode; 0% DMSO, 100% acetylcholine EC100 | hit rate 0.33% among 360,000;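 active = activation above the run's mean compound activation plus 3 SD, cut at about 16% in these data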;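 note: peak over basal fluorescence ratio within a 140 s kinetic read after compound addition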
# Numbers without * were called inactive; . = not tested or not shown.
SMILES,CHRM1 antagonist,CHO-K1 Ca antag,CHRM1 PAM,CHO-K1 Ca PAM,M1 ag parental,M1 ag
COc1ccc(C)cc1N(C)C(=O)Cc1c(C(=O)O)n(C)c2ccccc12,3,5,4,-10,0,-2
CCCN1CCC(NC(=S)Nc2cccc(Cl)c2Cl)CC1,-13,-8,9,22,0,26*
O=C1/C(=C/c2ccc(N3CCCC3)cc2)NC(=S)N1C1CC1,35*,45*,-22,-11,56*,34*
Cc1ccc([N+](=O)[O-])c(OCCCN2CCC(Cc3ccccc3)CC2)c1,76*,-12,-29,-4,9,-9
Cc1ccccc1S(=O)(=O)N1CCN(C)CC1,-6,16,7,-20,0,-8
COc1ccc(OC)c(NC(=O)COC(=O)c2c3c(nc4ccccc24)CCCC3)c1,38*,-14,-19,-2,4,-7
Oc1ccc(Nc2nnc(-c3ccc(O)cc3)c3ccccc23)cc1,36*,-1,-22,-13,0,-8
C/C(=N\NC(=O)C(c1ccccc1)c1ccccc1)c1ccc(O)cc1,-39,-13,31*,20,1,2
c1ccc(CCCNc2ncnc3nc[nH]c23)cc1,2,-2,-5,16,8,21*
CCc1nc2ccc(C(=O)NCCNC(C)=O)cn2c1N(C)CCCc1ccccc1,12,-16,-21,14,3,-6
CC[C@]12C(=O)N(C)C[C@H]([C@@H]3C(=O)N(C)C(=O)[C@@H]31)N2C(=O)c1ccc(F)cc1,-7,-5,7,19,4,0
COc1ccc2c(c1)N(S(=O)(=O)c1ccccc1)CCC2=O,6,12,-6,-7,0,-6
OCCCc1n[nH]c(=S)n1-c1ccccc1,-8,-13,12,27,1,-5
CCCCN1C[C@H](C)[C@@H](CC(=O)NC)C1=O,-12,-2,10,16,0,-1
Cc1cccc(C(C)C)c1NC(=O)c1ccc(CN(c2ccccc2)S(=O)(=O)c2ccccc2)cc1,4,26*,3,-13,0,1
CCn1nc(C)c(CN2CCCC(CO)(Cc3ccccc3)C2)c1C (stereo not drawn),-8,-12,2,11,0,-8
O=C(NCC(c1ccccc1Cl)N1CCCC1)c1ccc(N2CCCC2=O)cc1 (stereo not drawn),56*,-5,-25,-1,0,-8
COc1cc(OC)cc(C(=O)Nc2cccc3cccnc23)c1,-6,3,7,-3,-1,-4
COc1ccccc1N1CCN(C(=O)c2cc(S(=O)(=O)N3CCCCC3)ccc2C)CC1,16,-15,-13,15,5,-1
COc1ccc(NC(=O)CSc2ccccn2)cc1OC,-5,-3,7,16,0,0
COCCn1c2nc(=O)n(-c3ccccc3)c(=O)c-2nc2ccccc21,18,10,-22,8,73*,56*
CCc1cccc(NS(=O)(=O)c2c(C)nc3sc(CC)nn3c2=O)c1,73*,1,-29,3,2,-9
COc1ccc(NC(=O)Nc2cccc3c2O[C@H](CN(C)S(=O)(=O)c2c(C)noc2C)[C@@H](C)CN([C@H](C)CO)C3=O)cc1,-8,-29,6,15,1,-6
Cc1ccc(S(=O)(=O)N(C)CC(=O)Nc2nc3ccccc3s2)cc1,13,24*,-4,-11,2,-1
Cc1ccc(C(C)C)c(OCCCCN2CCNCC2)c1,-7,-15,-3,25,2,-8
SMILES,CHRM1 antagonist,CHO-K1 Ca antag,CHRM1 PAM,CHO-K1 Ca PAM,M1 ag parental,M1 ag
O=C(NCCN1CCOCC1)c1ccc2c(c1)N(Cc1ccccc1)C(=O)c1ccccc1S2,10,1,-1,13,0,-2
O=C(Nc1cccc(Cl)c1)Nc1csc([N+](=O)[O-])c1,26,20,0,-6,16*,6
Cn1nc(C(F)(F)F)c(C(=O)Nc2ccc(F)cc2F)c1Sc1cccc(Cl)c1,11,-1,-16,2,0,-8
Cc1[nH]n(C(N)=S)c(=O)c1N=Nc1cccc([N+](=O)[O-])c1C,0,10,6,-3,26*,8
Cc1ccc2nc(SCC(=O)N3CCC(Cc4ccccc4)CC3)nc(=O)n2c1,-2,14,-8,-13,9,20*
CCOC(=O)c1sc(NC(=O)Cn2nnc3sc4c(c3c2=O)CCC(C(C)(C)C)C4)nc1C (stereo not drawn),-11,26*,4,-12,-1,-3
CCN1CCN(Cc2nc3cc(NC(=O)COc4ccc([N+](=O)[O-])cc4)ccc3n2C)CC1,61*,-20,-16,3,0,-6
Nc1nc(N)c(N=O)c(Nc2ccc(Cl)c(Cl)c2)n1,.,-34,.,53*,9,.
CCOC(=O)c1[nH]c2ccc(F)cc2c1NC(=O)CCN1CCOCC1,-8,1,6,12,0,-12
C/C(=N\NC(=O)c1ccccc1)c1ccc(N2CCOCC2)cc1,-2,-4,5,-8,0,-3
O=C(CCCn1c(=O)c2sccc2n(CC(=O)OCc2ccccc2)c1=O)NCc1ccco1,28*,-6,-9,22,5,-2
O=C(O)c1ccc(COc2ccc3ccccc3c2/C=C2/NC(=O)N(c3ccccc3)C2=O)cc1,17,-1,-2,11,0,-5
CCCc1ccc(C(C)NC(=S)NCc2ccc(F)cc2)cc1 (stereo not drawn),44*,16,-17,-10,17*,7
COc1ccc(CCNC(=O)/C(C#N)=C2\N=C(NC(=O)c3ccco3)c3ccccc32)cc1,-11,-7,5,14,1,1
CC(C)Nc1ccc(Nc2ccnc3cc4ccccc4cc23)cc1,-9,-7,-4,5,0,-7
CCCC(=O)N(Cc1cc(=O)[nH]c2ccccc12)c1ccc(C)cc1C,8,-6,-4,-11,1,3
O=C(CC(=O)N/N=C\c1ccccc1)NCCc1ccccc1,11,1,-10,-5,0,0
